# Where two headings read alike, the source gives them in different places.
# Legend:
# TAOK1 = conditions: concentration: 1 μM, replicates: in singlicate; n = 1
# TAOK2 = conditions: concentration: 1 μM, replicates: in singlicate; n = 1
# TAOK3 = conditions: concentration: 1 μM, replicates: in singlicate; n = 1
# TBK1 = conditions: concentration: 1 μM, replicates: in singlicate; n = 1
# TEC = conditions: concentration: 1 μM, replicates: in singlicate; n = 1
# TESK1 = conditions: concentration: 1 μM, replicates: in singlicate; n = 1
# TGFBR1 = conditions: n = 1
# TGFBR2 = conditions: concentration: 1 μM, replicates: in singlicate; n = 1
# TIE1 = conditions: concentration: 1 μM, replicates: in singlicate; n = 1
# TIE2 = test system: T1, TIE2; conditions: concentration: 1 μM, replicates: in singlicate; n = 1
# T1 construct: gene TEK
# TLK1 = conditions: concentration: 1 μM, replicates: in singlicate; n = 1
# TLK2 = conditions: concentration: 1 μM, replicates: in singlicate; n = 1
# TNIK = conditions: concentration: 1 μM, replicates: in singlicate; n = 1
# TNK1 = conditions: concentration: 1 μM, replicates: in singlicate; n = 1
# TNK2 = conditions: concentration: 1 μM, replicates: in singlicate; n = 1
# TNNI3K = conditions: concentration: 1 μM, replicates: in singlicate; n = 1
# TRKA = test system: T2, TRKA; conditions: concentration: 1 μM, replicates: in singlicate; n = 1
# T2 construct: gene NTRK1
# TRKB = conditions: concentration: 1 μM, replicates: in singlicate; n = 1
# TRKC = test system: T3, TRKC; conditions: concentration: 1 μM, replicates: in singlicate; n = 1
# T3 construct: gene NTRK3
# TRPM6 = conditions: concentration: 1 μM, replicates: in singlicate; n = 1
# [1] = concentration: 1 μM, replicates: in singlicate
# 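Further: KINOMEscan kinase panel screen.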
smiles,measurement,setting,value
COc1ccc(Nc2nccc(-c3ccc(NC(=O)c4cc5cc(F)ccc5[nH]4)cc3)n2)cc1 [GSK1229496],%Inh,TAOK1,0%
same,%Inh,TAOK2,0%
same,%Inh,TAOK3,0%
same,%Inh,TBK1,11%
same,%Inh,TEC,0%
same,%Inh,TESK1,7%
same,%Inh,TGFBR1; [1],9%
same,%Inh,TGFBR2,0%
same,%Inh,TIE1,0%
same,%Inh,TIE2,0%
same,%Inh,TLK1,23%
same,%Inh,TLK2,0%
same,%Inh,TNIK,0%
same,%Inh,TNK1,47%
same,%Inh,TNK2,0%
same,%Inh,TNNI3K,0%
same,%Inh,TRKA,9%
same,%Inh,TRKB,13%
same,%Inh,TRKC,0%
same,%Inh,TRPM6,0%
FC(F)(F)c1ccccc1-c1cc(-c2c[nH]nc2-c2ccccn2)ccn1 [GW679396],%Inh,TAOK1,0%
same,%Inh,TAOK2,0%
same,%Inh,TAOK3,0%
same,%Inh,TBK1,18%
same,%Inh,TEC,1%
same,%Inh,TESK1,14%
same,%Inh,TGFBR1; 1 µM,0%
same,%Inh,TGFBR2,10%
same,%Inh,TIE1,0%
same,%Inh,TIE2,7%
same,%Inh,TLK1,0%
same,%Inh,TLK2,0%
same,%Inh,TNIK,18%
same,%Inh,TNK1,1%
same,%Inh,TNK2,0%
same,%Inh,TNNI3K,0%
same,%Inh,TRKA,39%
same,%Inh,TRKB,0%
same,%Inh,TRKC,0%
same,%Inh,TRPM6,3%
COc1ccc(CSc2nnc(-c3ccc4nccn4c3)o2)cc1C(F)(F)F,%Inh,TAOK1,22%
same,%Inh,TAOK2,13%
same,%Inh,TAOK3,0%
same,%Inh,TBK1,10%
same,%Inh,TEC,21%
same,%Inh,TESK1,12%
same,%Inh,TGFBR1; [1],14%
same,%Inh,TGFBR2,12%
same,%Inh,TIE1,22%
same,%Inh,TIE2,0%
same,%Inh,TLK1,6%
same,%Inh,TLK2,13%
same,%Inh,TNIK,0%
same,%Inh,TNK1,0%
same,%Inh,TNK2,3%
same,%Inh,TNNI3K,0%
same,%Inh,TRKA,18%
same,%Inh,TRKB,0%
same,%Inh,TRKC,38%
same,%Inh,TRPM6,0%
O=C(Nc1n[nH]c2cc(-c3ccsc3)ccc12)C1CC1 [SB-732932],%Inh,TAOK1,64%
same,%Inh,TAOK2,8%
same,%Inh,TAOK3,26%
same,%Inh,TBK1,9%
same,%Inh,TEC,32%
same,%Inh,TESK1,9%
same,%Inh,TGFBR1; [1],0%
same,%Inh,TGFBR2,0%
same,%Inh,TIE1,11%
same,%Inh,TIE2,11%
same,%Inh,TLK1,0%
same,%Inh,TLK2,0%
same,%Inh,TNIK,61%
same,%Inh,TNK1,0%
same,%Inh,TNK2,8%
same,%Inh,TNNI3K,0%
same,%Inh,TRKA,87%
same,%Inh,TRKB,39%
same,%Inh,TRKC,38%
same,%Inh,TRPM6,0%
O=C(Nc1n[nH]c2nc(-c3cccs3)c(Br)cc12)C1CC1 [SB-735297],%Inh,TAOK1,10%
same,%Inh,TAOK2,0%
same,%Inh,TAOK3,0%
same,%Inh,TBK1,33%
same,%Inh,TEC,0%
same,%Inh,TESK1,19%
same,%Inh,TGFBR1; [1],0%
same,%Inh,TGFBR2,0%
same,%Inh,TIE1,0%
same,%Inh,TIE2,12%
same,%Inh,TLK1,5%
same,%Inh,TLK2,0%
same,%Inh,TNIK,17%
same,%Inh,TNK1,33%
same,%Inh,TNK2,0%
same,%Inh,TNNI3K,98.6%
same,%Inh,TRKA,6%
same,%Inh,TRKB,41%
same,%Inh,TRKC,17%
same,%Inh,TRPM6,18%
Cc1ccc(NC(=O)Nc2ccc(Cl)cc2)cc1-c1ccc(C(=O)Nc2ccncc2)cc1 [GSK1398472],%Inh,TAOK1,0%
same,%Inh,TAOK2,0%
same,%Inh,TAOK3,0%
same,%Inh,TBK1,8%
same,%Inh,TEC,0%
same,%Inh,TESK1,54%
same,%Inh,TGFBR1; [1],3%
same,%Inh,TGFBR2,0%
same,%Inh,TIE1,0%
same,%Inh,TIE2,0%
same,%Inh,TLK1,0%
same,%Inh,TLK2,0%
same,%Inh,TNIK,0%
same,%Inh,TNK1,0%
same,%Inh,TNK2,16%
same,%Inh,TNNI3K,25%
same,%Inh,TRKA,0%
same,%Inh,TRKB,0%
same,%Inh,TRKC,9%
same,%Inh,TRPM6,14%
NS(=O)(=O)c1cccc(N/C=C2\C(=O)Nc3ccc(S(=O)(=O)Cc4c(Cl)cccc4Cl)cc32)c1 [GSK398099],%Inh,TAOK1,0%
same,%Inh,TAOK2,2%
same,%Inh,TAOK3,10%
same,%Inh,TBK1,37%
same,%Inh,TEC,6%
same,%Inh,TESK1,9%
same,%Inh,TGFBR1; [1],0%
same,%Inh,TGFBR2,0%
same,%Inh,TIE1,0%
same,%Inh,TIE2,0%
same,%Inh,TLK1,75%
same,%Inh,TLK2,0%
same,%Inh,TNIK,91.8%
same,%Inh,TNK1,0%
same,%Inh,TNK2,26%
same,%Inh,TNNI3K,4%
same,%Inh,TRKA,49%
same,%Inh,TRKB,0%
same,%Inh,TRKC,29%
same,%Inh,TRPM6,37%
Cl.Cl.Cl.N#Cc1ccc(CCNc2nccc(-c3cccc(CN4CCNCC4)c3)n2)cc1 [GSK2137462],%Inh,TAOK1,0%
same,%Inh,TAOK2,2%
same,%Inh,TAOK3,0%
same,%Inh,TBK1,19%
same,%Inh,TEC,0%
same,%Inh,TESK1,11%
same,%Inh,TGFBR1; [1],0%
same,%Inh,TGFBR2,0%
same,%Inh,TIE1,2%
same,%Inh,TIE2,0%
same,%Inh,TLK1,9%
same,%Inh,TLK2,3%
same,%Inh,TNIK,3%
same,%Inh,TNK1,4%
same,%Inh,TNK2,5%
same,%Inh,TNNI3K,18%
same,%Inh,TRKA,56%
same,%Inh,TRKB,0%
same,%Inh,TRKC,0%
same,%Inh,TRPM6,0%
CC[C@@H]1CO[C@H](C(=O)Nc2ccccc2)CN1c1cc(-c2ccc3c(N)n[nH]c3c2)nc(NC)n1 [GSK2376236],%Inh,TAOK1,0%
same,%Inh,TAOK2,1%
same,%Inh,TAOK3,0%
same,%Inh,TBK1,31%
same,%Inh,TEC,0%
same,%Inh,TESK1,0%
same,%Inh,TGFBR1; [1],9%
same,%Inh,TGFBR2,0%
same,%Inh,TIE1,4%
same,%Inh,TIE2,0%
same,%Inh,TLK1,21%
same,%Inh,TLK2,0%
same,%Inh,TNIK,0%
same,%Inh,TNK1,4%
same,%Inh,TNK2,0%
same,%Inh,TNNI3K,17%
same,%Inh,TRKA,9%
same,%Inh,TRKB,0%
same,%Inh,TRKC,0%
same,%Inh,TRPM6,35%
Cn1cncc1C(=O)NC1CCN(c2ccnc(Nc3ccc(F)cc3)n2)C1 (centres unmarked) [GSK1379717],%Inh,TAOK1,0%
same,%Inh,TAOK2,0%
same,%Inh,TAOK3,0%
same,%Inh,TBK1,9%
same,%Inh,TEC,4%
same,%Inh,TESK1,98.9%
same,%Inh,TGFBR1; [1],26%
same,%Inh,TGFBR2,0%
same,%Inh,TIE1,0%
same,%Inh,TIE2,0%
same,%Inh,TLK1,18%
same,%Inh,TLK2,0%
same,%Inh,TNIK,0%
same,%Inh,TNK1,0%
same,%Inh,TNK2,10%
same,%Inh,TNNI3K,0%
same,%Inh,TRKA,0%
same,%Inh,TRKB,17%
same,%Inh,TRKC,48%
same,%Inh,TRPM6,31%
